Hit rate of the full screen: of about 5,500 compounds, about 2,000 (36%) were called active. Inconclusive results (about 18%) are left out. The list shows a part of the results. Unmarked numbers belong to inactive results. No stated cut-off is given here; in the data, active means normalized growth mostly below about 0.91 (no sharp cut-off); inconclusive means no clear call, values can overlap the other calls; inactive means mostly above about 0.92.
Assay: chemical genetic growth profiling, strain panel (AID 1159580);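 further: tested at 20 µM; growth read once vehicle control cultures reached saturation at 30 °C; 1 = growth at the plate median or of vehicle wells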
Details: S. cerevisiae deletion strains, growth OD
[1] = locus YAR019C, strain CDC15, stronger effect = lower value
[2] = locus YBL105C, strain PKC1, stronger effect = lower value
[3] = locus YBR135W, strain CKS1, stronger effect = lower value
[4] = locus YBR136W, strain MEC1, stronger effect = lower value
[5] = locus YBR160W, strain CDC28, stronger effect = lower value
[6] = locus YDL017W, strain CDC7, stronger effect = lower value
[7] = locus YDL028C, strain MPS1, stronger effect = lower value
[8] = locus YDL101C, strain DUN1, stronger effect = lower value
[9] = locus YDL108W, strain KIN28, stronger effect = lower value
[10] = locus YDL132W, strain cdc53, stronger effect = lower value
[11] = locus YDL214C, strain PRR2, stronger effect = lower value
[12] = locus YDR052C, strain DBF4, stronger effect = lower value
[13] = locus YDR054C, strain cdc34, stronger effect = lower value
[14] = locus YDR226W, strain ADK1, stronger effect = lower value
[15] = locus YDR477W, strain SNF1, stronger effect = lower value
[16] = locus YER123W, strain YCK3, stronger effect = lower value
[17] = locus YER133W, strain GLC7, stronger effect = lower value
[18] = locus YFL009W, strain cdc4, stronger effect = lower value
[19] = locus YFL029C, strain CAK1, stronger effect = lower value
[20] = locus YFR003C, strain YPI1, stronger effect = lower value
[21] = locus YFR019W, strain FAB1, stronger effect = lower value
[22] = locus YFR028C, strain CDC14, stronger effect = lower value
[23] = locus YGR040W, strain KSS1, stronger effect = lower value
[24] = locus YGR052W, strain FMP48, stronger effect = lower value
[25] = locus YGR092W, strain DBF2, stronger effect = lower value
[26] = locus YHR030C, strain SLT2, stronger effect = lower value
[27] = locus YHR079C, strain IRE1, stronger effect = lower value
[28] = locus YHR082C, strain KSP1, stronger effect = lower value
[29] = locus YHR205W, strain SCH9, stronger effect = lower value
[30] = locus YIL147C, strain SLN1, stronger effect = lower value
[31] = locus YJL095W, strain BCK1, stronger effect = lower value
[32] = locus YJL128C, strain PBS2, stronger effect = lower value
[33] = locus YJL157C, strain FAR1, stronger effect = lower value
[34] = locus YJR016C, strain ILV3, stronger effect = lower value
[35] = locus YJR066W, strain TOR1 (second series), stronger effect = lower value
[36] = locus YJR066W, strain TOR1, stronger effect = lower value
[37] = locus YKL048C, strain ELM1, stronger effect = lower value
[38] = locus YKL067W, strain YNK1, stronger effect = lower value
[39] = locus YKL101W, strain HSL1, stronger effect = lower value
[40] = locus YKL193C, strain SDS22, stronger effect = lower value
[41] = locus YKL203C, strain TOR2, stronger effect = lower value
[42] = locus YLR113W, strain HOG1, stronger effect = lower value
[43] = locus YLR133W, strain CKI1, stronger effect = lower value
[44] = locus YLR403W, strain SFP1, stronger effect = lower value
[45] = locus YML070W, strain DAK1, stronger effect = lower value
[46] = locus YMR001C, strain CDC5, stronger effect = lower value
[47] = locus YMR205C, strain PFK2 (second series), stronger effect = lower value
[48] = locus YMR277W, strain FCP1, stronger effect = lower value
[49] = locus YNL006W, strain LST8, stronger effect = lower value
[50] = locus YNL020C, strain ARK1, stronger effect = lower value
[51] = locus YNL161W, strain CBK1, stronger effect = lower value
[52] = locus YNL183C, strain NPR1, stronger effect = lower value
[53] = locus YNL207W, strain RIO2, stronger effect = lower value
[54] = locus YNL222W, strain SSU72, stronger effect = lower value
[55] = locus YNL307C, strain MCK1 (second series), stronger effect = lower value
[56] = locus YOL078W, strain AVO1, stronger effect = lower value
[57] = locus YOL136C, strain PFK27, stronger effect = lower value
[58] = locus YOR061W, strain CKA2, stronger effect = lower value
[59] = locus YOR119C, strain RIO1, stronger effect = lower value
[60] = locus YOR231W, strain MKK1, stronger effect = lower value
[61] = locus YOR329C, strain SCD5, stronger effect = lower value
[62] = locus YPL031C, strain PHO85, stronger effect = lower value
[63] = locus YPL153C, strain RAD53, stronger effect = lower value
[64] = locus YPL204W, strain HRR25, stronger effect = lower value
[65] = locus YPL209C, strain IPL1, stronger effect = lower value
[66] = locus YPL256C, strain CLN2, stronger effect = lower value
[67] = locus YPR025C, strain CCL1, stronger effect = lower value
[68] = locus YPR106W, strain ISR1, stronger effect = lower value
[69] = locus YPR111W, strain DBF20, stronger effect = lower value
[70] = strain NNK1, stronger effect = lower value
[71] = strain TSCII, stronger effect = lower value

CCC1(c2ccccc2)OC(c2cc(Cl)cc(Cl)c2O)Nc2ccccc21 (configuration not stated)
normalized growth [1]: 0.96
normalized growth [2]: 0.964
normalized growth [3]: 0.965
normalized growth [4]: 0.968
normalized growth [5]: 0.964
normalized growth [6]: 0.965
normalized growth [7]: 0.966
normalized growth [8]: 0.986
normalized growth [9]: 0.968
normalized growth [10]: 0.963
normalized growth [11]: 0.705
normalized growth [12]: 0.976
normalized growth [13]: 0.954
normalized growth [14]: 0.97
normalized growth [15]: 0.689 (active)
normalized growth [16]: 0.513 (active)
normalized growth [17]: 0.734
normalized growth [18]: 0.962
normalized growth [19]: 0.967
normalized growth [20]: 0.958
normalized growth [21]: 0.738 (active)
normalized growth [22]: 0.963
normalized growth [23]: 0.689 (active)
normalized growth [24]: 0.651
normalized growth [25]: 0.233 (active)
normalized growth [26]: 0.449 (active)
normalized growth [27]: 0.461 (active)
normalized growth [28]: 0.689
normalized growth [29]: 0.639
normalized growth [30]: 0.964
normalized growth [31]: 0.464 (active)
normalized growth [32]: 0.93
normalized growth [33]: 0.564 (active)
normalized growth [34]: 0.962
normalized growth [35]: 0.633
normalized growth [36]: 0.572
normalized growth [37]: 0.717 (active)
normalized growth [38]: 0.696 (active)
normalized growth [39]: 0.678 (active)
normalized growth [40]: 0.971
normalized growth [41]: 0.751
normalized growth [42]: 0.539 (active)
normalized growth [43]: 0.623 (active)
normalized growth [44]: 0.572 (active)
normalized growth [45]: 0.561 (active)
normalized growth [46]: 0.971
normalized growth [47]: 0.688 (active)
normalized growth [48]: 0.968
normalized growth [49]: 0.969
normalized growth [50]: 0.552 (active)
normalized growth [51]: 0.962
normalized growth [52]: 0.646
normalized growth [53]: 0.96
normalized growth [54]: 0.956
normalized growth [55]: 0.551 (active)
normalized growth [56]: 0.967
normalized growth [57]: 0.452 (active)
normalized growth [58]: 0.469 (active)
normalized growth [59]: 0.753
normalized growth [60]: 0.476 (active)
normalized growth [61]: 0.962
normalized growth [62]: 0.685
normalized growth [63]: 0.562 (active)
normalized growth [64]: 0.604 (active)
normalized growth [65]: 0.954
normalized growth [66]: 0.47 (active)
normalized growth [67]: 0.96
normalized growth [68]: 0.954
normalized growth [69]: 0.957
normalized growth [70]: 0.963
normalized growth [71]: 0.966

COc1ccc(-c2cc(NS(=O)(=O)c3cccc(F)c3)n(-c3ccc(Cl)c(Cl)c3)n2)cc1
normalized growth [1]: 0.961
normalized growth [2]: 0.971
normalized growth [3]: 0.977
normalized growth [4]: 0.965
normalized growth [5]: 0.963
normalized growth [6]: 0.97
normalized growth [7]: 0.945
normalized growth [8]: 0.979
normalized growth [9]: 0.975
normalized growth [10]: 0.977
normalized growth [11]: 0.92
normalized growth [12]: 0.984
normalized growth [13]: 0.966
normalized growth [14]: 0.961
normalized growth [15]: 0.903
normalized growth [16]: 0.908
normalized growth [17]: 0.94
normalized growth [18]: 0.947
normalized growth [19]: 0.961
normalized growth [20]: 0.98
normalized growth [21]: 0.931
normalized growth [22]: 0.965
normalized growth [23]: 0.894
normalized growth [24]: 0.954
normalized growth [25]: 0.838
normalized growth [26]: 0.635 (active)
normalized growth [27]: 0.888
normalized growth [28]: 0.873
normalized growth [29]: 0.856
normalized growth [30]: 0.959
normalized growth [31]: 0.888
normalized growth [32]: 0.921
normalized growth [33]: 0.939
normalized growth [34]: 0.972
normalized growth [35]: 0.922
normalized growth [36]: 0.87
normalized growth [37]: 0.929
normalized growth [38]: 0.91
normalized growth [39]: 0.87
normalized growth [40]: 0.968
normalized growth [41]: 0.995
normalized growth [42]: 0.811 (active)
normalized growth [43]: 0.912
normalized growth [44]: 0.924
normalized growth [45]: 0.906
normalized growth [46]: 0.956
normalized growth [47]: 0.937
normalized growth [48]: 0.947
normalized growth [49]: 0.966
normalized growth [50]: 0.89
normalized growth [51]: 0.971
normalized growth [52]: 0.956
normalized growth [53]: 0.973
normalized growth [54]: 0.958
normalized growth [55]: 0.839
normalized growth [56]: 0.976
normalized growth [57]: 0.887
normalized growth [58]: 0.87
normalized growth [59]: 0.944
normalized growth [60]: 0.873
normalized growth [61]: 0.967
normalized growth [62]: 0.913
normalized growth [63]: 0.915
normalized growth [64]: 0.905
normalized growth [65]: 0.97
normalized growth [66]: 0.828 (active)
normalized growth [67]: 0.966
normalized growth [68]: 0.963
normalized growth [69]: 0.942
normalized growth [70]: 0.961
normalized growth [71]: 0.962

From PubChem BioAssay AID1159580 (chemical genetic matrix, 2015)
